Calls of active or inactive are those of the source.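 Rule for the calls: active = RAM network inhibition above 8.4% in each of two replicates, 3 SD over the compound average; inconclusive = above 8.4% inhibition in only one replicate; inactive = 8.4% inhibition or less in each replicate.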

The assay can be described thus: RAM signaling pathway blockade in yeast – S. cerevisiae, Pdr1DBD-CYC8 efflux-inhibited sensitized strain, primary screen (AID 1298).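 Note: 0% = DMSO untreated cells without growth and 100% = 10 µM 1-NA-PP1 full growth; higher means more yeast growth rescued from 5-FOA killing.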 The note with it: S. cerevisiae cbk1-as DSE1-URA3 strain, 5-FOA growth OD615, 2 d; at 50 µM; hits give high values.
As for `O=CN1CCN(C(C(=O)NC2CCCC2)c2ccc(Cl)cc2)CC1` (centres undefined), the RAM network inhibition is 2.38% (inactive).

In the case of `O=C(NCCC1=CCCCC1)c1ccc2c(=O)n3c(nc2c1)CCCCC3`, the RAM network inhibition was 0.26% (inactive). On to `Cc1ccc(CNC(=O)CCS(=O)(=O)c2cccc3nsnc23)cc1`, for which the RAM network inhibition was 6.91% (inactive). As for `COc1cc(NC(=O)CN2CC(c3ccccc3)CC2=O)cc(OC)c1` (centres undefined), the RAM network inhibition was 1.83% (inactive). As to `Cc1cccc(OCCn2c(=O)n(C)c3ccccc32)c1`, the RAM network inhibition is 0.1% (inactive).

On to `C1=C(N2CCOCC2)/C(=C/c2nc3ccccc3[nH]2)CC1`, for which the RAM network inhibition is 2.44% (inactive). The same measure for `Nc1nonc1-n1nncc1-c1ccccc1`: 1.25% (inactive); for `O=C1CC(c2ccco2)Sc2nc3ccccc3n21` (centres undefined): 1.62% (inactive); for `CCC1CCCCN1Cc1nc2c(c(=O)n(C)c(=O)n2C)n1Cc1ccccc1` (centres undefined): 2.14% (inactive). In the case of `CCOCCCNC(=O)C(c1ccc(Cl)cc1)N1CCN(C(=O)c2ccco2)CC1` (centres undefined), the RAM network inhibition is 5.86% (inactive). The same measure for `O=C(C1CC1)N1CCc2cc(Br)cc(S(=O)(=O)NCCCN3CCCC3)c21`: 5.37% (inactive); for `COc1ccc(CCN=C2SCC(=O)N2C)cc1OC`: 6.13% (inactive).

`CCOc1ccccc1NC(=O)C1CCC(CNc2c(N3CCOCC3)c(=O)c2=O)CC1` (centres undefined): the RAM network inhibition was 1.18% (inactive). Consider `Cc1ccc(-n2c(SCC(=O)NCC3CCCO3)nc3c(c2=O)SCC3)cc1` (centres undefined), for which the RAM network inhibition was 2.18% (inactive). The same measure for `O=C(CCS(=O)(=O)c1cccc2nonc12)NCCc1ccccc1`: 5.03% (inactive). With `O=c1c2cc(-c3ccccc3)sc2ncn1/N=C/c1ccco1`, the RAM network inhibition was 5.9% (inactive). As to `Cc1nnc(NC(=O)CSC2CCCCC2)s1`, the RAM network inhibition was 2.15% (inactive).

With `COc1cccc(N2CCN(C3CC(=O)N(c4ccc(Cl)cc4)C3=O)CC2)c1` (centres undefined), the RAM network inhibition is 5.46% (inactive). The same measure for `Cc1cc(Nc2cccc(F)c2)n2nc(C)nc2n1`: 5.28% (inactive); for `CCCCNc1nc2c(c(=O)n(C)c(=O)n2C)n1CCC`: 1.74% (inactive). For `Cc1ccc2c(c1)N(CCCC(=O)NCc1ccc3c(c1)OCO3)C(=O)CO2`, the RAM network inhibition was 1.64% (inactive).

Turning to `Cc1c(C(=O)N2CCC(C(N)=O)CC2)sc(N)c1C#N`, the RAM network inhibition was 9.2% (inactive). The same measure for `Cc1cc(NC(=O)c2cc(CC(C)C)on2)no1`: 6.04% (inactive); for `COC(=O)c1nc2n(n1)C(c1cccc(Cl)c1)C1=C(CCCC1=O)N2` (centres undefined): 1.89% (inactive).

The record behind these values is PubChem BioAssay.
